Records with an inconclusive call do not appear. A number with no mark means an inactive call. Calls follow the shape of the dose curve; as a rule, active = well fitted cell-killing curve with a large enough effect in the repeat runs; inconclusive = weak or mixed curves, or effect the other way; inactive = flat fitted curve, though single readings scatter.
Experiment: Human pregnane X receptor (PXR) small molecule agonists, qHTS cell viability counter screen (AID 1346977); also: nearly all actives have a fitted effect of over 50% in size
Conditions: PXR-Luc HepG2 viability, CellTiter-Fluor, 24 h; series mostly up to 92.4 µM; activity change, negative = cytotoxicity: at the top concentration
Excerpt: U.S. Tox21 Program National Center for Advancing Translational Sciences [NCATS] NIH Chemical Genomics Center [NCGC] U.S. Environmental Protection Agency [EPA] National Institutes of Environmental Health Sciences [NIEHS] National Toxicology Program [NTP] U.S. Food and Drug Administration [FDA] Tox21 Assay Overview: The human pregnane X receptor (hPXR) regulates the expression of several drug metabolizing enzymes and induction of these proteins is a major mechanism for developing drug resistance in cancer. One such key enzyme catalyzing the drug metabolism is cytochrome P450 3A4 (CYP3A4). Changes in CYP3A4 expression affect drug metabolism, thereby reducing the therapeutic efficacy and altering toxicological response to a drug and which finally causes adverse drug interaction. To screen Tox21 libraries for compounds that activate hPXR-mediated CYP3A4 gene expression, PXR-Luc HepG2 cells were used. Also cytotoxicity of the compounds was tested in parallel by measuring the cell viability using CellTiter-Fluor assay system in the same wells.
Tox21 Assay Protocol Summary: PXR-Luc HepG2 cells were dispensed at 2,000 per well in 5uL of assay medium containing 5% charcoal-stripped FBS into white solid bottom 1536-well plates (Corning Life Sciences, Corning, NY) using a Multidrop Combi (Thermo Scientific, Waltham, MA) dispenser. The assay plates were incubated at 37 C and 5% CO2 for 5hr, and then 23nL of compounds dissolved in DMSO and positive control were transferred using a Pintool station (Wako, San Diego, CA). The assay plates were incubated at 37C and 5% CO2 for 24hr. For cytotoxicity read, after 23hr incubation at 37C, 1uL CellTiter-Fluor reagent (Promega Corporation, Madison, WI) was added to each well of the assay plates using Flying Reagent Dispenser (FRD, Aurora Discovery, San Diego, CA). After 1hr incubation at 37C and 5% CO2, the fluorescence signal was quantified using a ViewLux plate reader (PerkinElmer, Shelton, CT).
With `Cc1coc2ccccc2c1=O` the “activity change, negative = cytotoxicity” value was 14.9% [at 42.5 µM]. With `NC(CCC(=O)O)C(=O)O` (stereo not given) the “activity change, negative = cytotoxicity” value was 3.07%. For `CN(C)CCCN(C)CCCN(C)C`, the “activity change, negative = cytotoxicity” value was -2.35%. In the case of `CCCCOC(=O)CCC(C)=O`, the “activity change, negative = cytotoxicity” value is reported as 0.74%. For `CCC(C(=O)NC(=O)NC(C)=O)c1ccccc1` (stereo not given), the “activity change, negative = cytotoxicity” value was -7.25% [at 42.5 µM]. With `Nc1ccn([C@@H]2O[C@H](CO)[C@@H](O)C2O)c(=O)n1` (stereo not given in full) the “activity change, negative = cytotoxicity” value was 2.33%. For `CC(C)(C#N)Nc1nc(Cl)nc(NC2CC2)n1`, the “activity change, negative = cytotoxicity” value was 3.36%. With `O=S(=O)(O)c1cccc2ccccc12` the “activity change, negative = cytotoxicity” value was 5.42%. In the case of `COC(=O)C1=C(C)NC(C)=C(C(=O)OC(C)C)C1c1cccc2nonc12` (stereo not given), the “activity change, negative = cytotoxicity” value is reported as -16.5% [at 42.5 µM]. With `CCCCCC(C)N` (stereo not given) the “activity change, negative = cytotoxicity” value was 0.743% [at 42.5 µM]. In the case of `CC1OC1C1CCC2(C)OC2C1` (stereo not given), the “activity change, negative = cytotoxicity” value is reported as 1.01%. In the case of `CCOC(=O)C1=NOC(c2ccccc2)(c2ccccc2)C1`, the “activity change, negative = cytotoxicity” value is reported as 1.13%. In the case of `COCCOCC(OC)OC`, the “activity change, negative = cytotoxicity” value is reported as 12.1% [at 42.5 µM]. In the case of `CCCC(C)C(=O)OCC` (stereo not given), the “activity change, negative = cytotoxicity” value is reported as 1.06%. In the case of `CCNS(=O)(=O)c1ccc(C)cc1`, the “activity change, negative = cytotoxicity” value is reported as 5.03%. For `C1CCC2=NCCCN2CC1`, the “activity change, negative = cytotoxicity” value was -8.13%. For `CN(C)C(=O)Oc1ccc[n+](C)c1`, the “activity change, negative = cytotoxicity” value was 13.9% [at 42.5 µM]. In the case of `CCOC(=O)CCC(=O)OCC`, the “activity change, negative = cytotoxicity” value is reported as 3.01%. For `OCCc1ccccn1`, the “activity change, negative = cytotoxicity” value was 9.39%. In the case of `CO[Si](C)(OC)c1ccccc1`, the “activity change, negative = cytotoxicity” value is reported as 4.19%. For `CC(=O)Oc1cccc(C)c1`, the “activity change, negative = cytotoxicity” value was 6.71% [at 42.5 µM]. In the case of `Cc1ccc(C(=O)Nc2ccc(S(=O)(=O)O)c3cc(S(=O)(=O)O)cc(S(=O)(=O)O)c23)cc1NC(=O)c1cccc(NC(=O)Nc2cccc(C(=O)Nc3cc(C(=O)Nc4ccc(S(=O)(=O)O)c5cc(S(=O)(=O)O)cc(S(=O)(=O)O)c45)ccc3C)c2)c1`, the “activity change, negative = cytotoxicity” value is reported as 10.8% [at 42.5 µM]. For `CC(C)C1CCC(O)CC1` (stereo not given), the “activity change, negative = cytotoxicity” value was 3.56%. For `CN1CCN(c2cc3c(nn2)Oc2ccccc2N3C)CC1`, the activity change, negative = cytotoxicity was 8.08% [at 19 µM]. In the case of `CC(CO)(CO)[N+](=O)[O-]`, the “activity change, negative = cytotoxicity” value is reported as 15.2%. In the case of `O=S(=O)(O)c1cccc2c(S(=O)(=O)O)cccc12`, the “activity change, negative = cytotoxicity” value is reported as 13.2%. For `CCCCCCC1CCC(=O)O1` (stereo not given), the “activity change, negative = cytotoxicity” value was 14.1%. For `CC1(C)[C@@H]2CC[C@@]1(C)[C@H](O)C2`, the “activity change, negative = cytotoxicity” value was -0.81%. For `CC(C)(N)C#N`, the “activity change, negative = cytotoxicity” value was -1.91%. In the case of `C[N+]12CCC(CC1)C(OC(=O)C(O)(c1ccccc1)c1ccccc1)C2` (stereo not given), the “activity change, negative = cytotoxicity” value is reported as -4.39% [at 42.5 µM]. In the case of `O=S(=O)(O)c1cc(O)c(O)c(S(=O)(=O)O)c1`, the “activity change, negative = cytotoxicity” value is reported as -0.892%. For `CCCCCCCCCCCCCCCCCCO`, the “activity change, negative = cytotoxicity” value was 2.11% [at 42.5 µM]. For `CN(C)[C@@H]1C(=O)C(C(=O)NCN2CCCC2)=C(O)[C@@]2(O)C(=O)C3=C(O)c4c(O)cccc4[C@@](C)(O)C3C[C@@H]12` (stereo not given in full), the “activity change, negative = cytotoxicity” value was 0.0501% [at 42.5 µM]. For `CCCCCCCCCC[N+](C)(C)[O-]`, the “activity change, negative = cytotoxicity” value was 3.19%. In the case of `c1ccc(CCc2ccccc2)cc1`, the “activity change, negative = cytotoxicity” value is reported as 18.9%. For `CCCCCC(=O)OCCc1ccccc1`, the “activity change, negative = cytotoxicity” value was 1.31%. For `O=C(c1ccccc1O)c1ccccc1O`, the “activity change, negative = cytotoxicity” value was -8.99%. With `COc1ccnc(CS(=O)c2nc3cc(OC(F)F)ccc3[nH]2)c1OC` (stereo not given) the “activity change, negative = cytotoxicity” value was 11.6%. With `O=C(O)CNC(=O)c1ccc(CO)o1` the “activity change, negative = cytotoxicity” value was 9.8%. In the case of `C=C[Si](OC(C)=O)(OC(C)=O)OC(C)=O`, the “activity change, negative = cytotoxicity” value is reported as 8.7%.
% is scaled to controls: 0 for no effect and ±100 for the full control effect.
